Assays:
Format in all cases: functional
[1] = target: Solute carrier family 2, facilitated glucose transporter member 1 (Homo sapiens) (UniProt P11166); assay: ST_JUDE_LEISH: Cytotoxicity at 2uM final concentration against transgenic Leishmania Mexicana promastigotes LmGLUT1 that are glucose transport deficient and complemented with the human glucose transporter GLUT1. Activity is measured by DNA content using SYBR green in vitro
[2] = target: Hexose transporter 1 (Plasmodium falciparum) (UniProt O97467); assay: ST_JUDE_LEISH: Cytotoxicity at 2uM final concentration against transgenic Leishmania Mexicana promastigotes LmPfHT that are glucose transport deficient and complemented with the Plasmodium falciparum hexose transporter. Activity is measured by DNA content using SYBR green in vitro
[3] = target: Glucose transporter (Leishmania mexicana) (UniProt O61059); assay: ST_JUDE_LEISH: Cytotoxicity at 2uM final concentration against transgenic Leishmania Mexicana promastigotes LmGT2 that are glucose transport deficient and complemented with the L. Mexicana glucose transporter 2. Activity is measured by DNA content using SYBR green in vitro

Sequence of Solute carrier family 2, facilitated glucose transporter member 1 (Homo sapiens) (P11166 whole entry): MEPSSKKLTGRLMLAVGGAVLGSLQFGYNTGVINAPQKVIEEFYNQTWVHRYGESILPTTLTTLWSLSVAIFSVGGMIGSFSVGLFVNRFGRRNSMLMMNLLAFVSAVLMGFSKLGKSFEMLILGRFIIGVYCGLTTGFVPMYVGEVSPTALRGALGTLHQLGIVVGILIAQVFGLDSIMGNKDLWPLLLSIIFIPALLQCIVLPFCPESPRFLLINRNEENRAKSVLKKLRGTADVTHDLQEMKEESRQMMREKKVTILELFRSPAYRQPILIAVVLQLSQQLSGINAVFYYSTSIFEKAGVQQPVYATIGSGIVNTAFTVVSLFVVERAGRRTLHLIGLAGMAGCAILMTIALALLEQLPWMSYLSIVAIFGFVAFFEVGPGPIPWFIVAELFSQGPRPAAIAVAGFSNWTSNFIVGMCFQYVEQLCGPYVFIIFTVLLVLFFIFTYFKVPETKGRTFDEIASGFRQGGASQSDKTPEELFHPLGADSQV

SMILES | inhibition [1] | inhibition [2] | inhibition [3]
CCc1ccc(S(=O)(=O)Nc2ccc(CCN(C)C3CCN(C)CC3)cc2)cc1 | 3.75% | 3.41% | 2.27%
COc1ccc2cc(-c3nc(-c4c(Cl)cccc4Cl)[nH]c3-c3ccnc(NCCCN4CCCCC4C)c3)ccc2c1 (stereo not given) | 0.59% | -0.07% | 0.19%
CCOc1cc(C(=O)NCCN(CC)c2cccc(C)c2)ccc1-c1nc2cc(Cl)ccc2[nH]1 | 3.14% | 1.88% | 1.84%
CCN(CC)CCN(Cc1ccc(-c2ccc(C(F)(F)F)cc2)cc1)C(=O)Cn1c(CCc2ccc(F)c(F)c2)cc(=O)c2ccccc21 | 7.8% | 7.35% | 8.28%
Cc1c(Cc2ccccc2Cl)cnc2nc(N)nc(N)c12 | 18.9% | 37.5% | 24.1%
Cc1cccc(-n2c(=O)c3c4c(sc3n3c(SCCC(C)C)nnc23)CCCC4)c1 | 0.75% | 1.59% | -0.43%
O=C(Nc1cccc(CN2CCCN(CC3CC3)CC2)c1)c1ccc(Cl)c(Cl)c1 | 10.8% | 10.2% | 12.6%
COc1cc2ncnc(Nc3ccc(OCc4ccccc4Br)c(Cl)c3)c2cc1OC | -3.06% | 1.28% | 6.38%
COc1ccc(C=NN=c2cc(C)[nH]c3ccccc23)c2ccccc12 | 8.8% | 6.92% | 2.26%
NC(=O)C1CCN(Cc2ccc(-c3ccc(-c4nc5cc(C(F)(F)F)ccc5[nH]4)s3)cc2)CC1 | 4.68% | 3.12% | 4.69%
CC(C)N1CCC(N(Cc2ccc(-c3ccc(C(F)(F)F)cc3)cc2)C(=O)Cn2c(CCc3cccc(F)c3F)cc(=O)c3c2CCC3)CC1 | 3.12% | 4.34% | 5.2%
N#Cc1ccccc1C1CCN(C2CCC(Nc3cc(-c4cccnc4)ccn3)CC2)CC1 (stereo not given) | 2.02% | 1.09% | 2.26%
O=C(/C=C/c1ccc(Cl)c(Cl)c1)NCCCCCN1CCCN(C(=O)Nc2cccc(C(F)(F)F)c2)CC1 | 3.99% | 2.84% | 3.62%
Cc1cc2c(cc1C(F)(F)F)N(C(=O)Nc1cc(C(=O)NC3CCN(Cc4ccccc4)C3)cc(C(F)(F)F)c1)CC2 (stereo not given) | 6.43% | 6.1% | 7.35%
O=C(Cc1ccc(Cl)cc1)NC1CCN(c2ccnc3cc(Cl)ccc23)C1 (stereo not given) | -0.91% | 0.24% | 0.26%
CCCCCCNC(=O)C1Cc2c([nH]c3cc(Cl)ccc23)C2(CCN(CCC)CC2)N1 (stereo not given) | 3.28% | 2.13% | 2.32%
O=S(=O)(c1c(Cl)cc(Cl)cc1Cl)N1CCCCC(c2ccc(Cl)cc2)=N1 | -1.49% | -1.87% | -1.41%
CC(C)COc1ccc(Cl)cc1Cc1ccc(-c2nc3cc(F)c(F)cc3[nH]2)o1 | 3.02% | 1.87% | 1.02%
N#Cc1cnc(Nc2ccc(Oc3ccccc3)cc2)nc1Nc1cccc(S(N)(=O)=O)c1 | -0.14% | 5.38% | 5.25%
O=C(NCCN1CCCC1)c1cccc(Nc2nccc(Nc3ccc(Oc4ccccc4)cc3)n2)c1 | 2.86% | 3.85% | 2.53%
COc1cccc(-c2ccc3c(-c4cccc(S(C)(=O)=O)c4)cnc(N)c3c2)c1 | 8.21% | 5.42% | 2.21%
CC(=O)Nc1cccc(C(=O)Nc2cccc(-c3ccc(-c4nc5cc(F)ccc5[nH]4)cc3)c2)c1 | 2.1% | 2.11% | 1.46%
COc1ccc(CNC2CCN(C)CC2)cc1-c1ccc(S(=O)(=O)NCC2CCCO2)s1 (stereo not given) | 3.99% | 4.98% | 5.52%
c1ccc(CN2CCc3cc4nccc(N5CCNCC5)c4cc32)cc1 | -3.94% | -1.76% | 0.88%
Cc1noc(C)c1-c1ccc(C(=C2CCCCCC2)c2ccc(O)cc2)cc1 | 3.18% | 3.88% | 4.06%

SMILES | inhibition [1] | inhibition [2] | inhibition [3]
CCC(C)OC(=O)C1=C(C)NC2=C(C(=O)CC(c3ccc(OC)c(OC)c3)C2)C1c1ccc(O)cc1 (stereo not given) | 3.25% | 1.77% | 1.8%
CCOc1cc(CC)ccc1C1CCN(CCCCNC(=O)c2ccc(NC(=O)c3ccc(C#N)cc3)cc2)CC1 | 2.45% | 0.91% | 2.06%
O=C(Nc1cc(F)cc(F)c1)NC1CCN(CCCCCNC(=O)C2CC2c2ccc(Cl)c(Cl)c2)CC1 (stereo not given) | 0.3% | -0.08% | -2.77%
c1ccn2c(-c3ncnc(NCc4ccc5c(c4)CCO5)n3)cnc2c1 | 1% | 1.45% | 0.24%
CCC(C)(C)c1ccc(OCCCC(=O)Nc2ccc(Cl)c([N+](=O)[O-])c2)c(C(C)(C)CC)c1 | 0.37% | 0.79% | 1.34%
COc1ccc2nccc(CCC3(O)CCC(NCc4cc5c(cc4F)SCC(=O)N5)CC3)c2c1 (stereo not given) | 0.25% | 2.45% | -2.7%
CC(=O)Nc1ccc(C#Cc2ccc(-c3c(C)[nH]c(C)c(Cl)c3=O)cc2)cc1 | 1.3% | 0.64% | 1.24%
CCOc1cc(C(=O)NCC2CCN(CC3CCCCC3)CC2)ccc1-c1nc2cc(Cl)ccc2[nH]1 | 0.56% | 1.54% | 1.19%
Cc1ccccc1C1CCN(C2CCC(NC(=O)c3ccc(-c4cccc(C(F)(F)F)c4)o3)CC2)CC1 (stereo not given) | 5.47% | 2.19% | 3.24%
Cc1ccc(Nc2nccc(NCC(O)c3cccc(C(F)(F)F)c3)n2)cc1 (stereo not given) | 4.66% | 4% | 0.81%
Cc1ccc(C)c(Cn2ccc3nc(N)nc(N)c32)c1 | 2.05% | 1.94% | -0.67%
N=C(N)NN=CC(=O)Nc1cccc(C(F)(F)F)c1 | 0.23% | 0.15% | -1.62%
O=C(Nc1ccc(Cl)cc1)Nc1cccc(-c2cccc(-c3nc4cc(C(F)(F)F)ccc4[nH]3)c2)c1 | -0.58% | -0.83% | -2.27%
Cc1cc(-c2c[nH]c3ncc(-c4cccc5ncccc45)cc23)ccc1C(=O)O | 0.89% | 0.55% | 0.66%
CNC(=O)CSc1nnc(-c2ccc(C)cc2)c(-c2ccc(C)cc2)n1 | 2.46% | 2.74% | 1.88%
CN1CCN(Cc2cc3cc(NC(=O)/C=C/c4cccc(Cl)c4)ccc3s2)CC1 | 0.65% | 0.04% | -0.14%
CC(C)C[C@@H](NC(=O)NC1CCC(CCN2C3CCC2CC(OC(=O)C(CO)c2ccccc2)C3)CC1)C(O)(c1ccccc1)c1ccccc1 (stereo not given in full) | 3.28% | 2.19% | 0.94%
O=C(CN(c1cccc(C(F)(F)F)c1)S(=O)(=O)c1ccc(Cl)cc1)NCCC(c1ccccc1)c1ccccc1 | -0.18% | -0.47% | -2.89%
Cc1cc(N[C@@H](CC(C)C)C(=O)NCc2cccs2)nc(NCCc2ccccc2)n1 | 7.7% | 5.79% | 5.49%
CCOC(=O)c1ccc(NC(=O)NCCCC2CCCN(CCCCCNC(=O)/C=C/c3ccc(Cl)c(Cl)c3)C2)cc1 (stereo not given) | 1.46% | 1.66% | 0.52%
CCCc1ccc(NC(=O)c2cccc(CN3CCCN(Cc4cccc(O)c4)CC3)c2)cc1 | -0.09% | 2.34% | 0.71%
COc1ccc2nccc([C@@H](O)CN3CCC(NC(=O)c4ccc(Cl)c([N+](=O)[O-])c4)CC3)c2c1 | 13.3% | 8.44% | 0%
CN1C(=C2SC(=Nc3ccc4ncccc4c3)N(Cc3ccccc3)C2=O)Sc2ccc(Cl)cc21 | 1.22% | 2.08% | 1.06%
Cc1cc(Cc2ccc(S(=O)(=O)c3cc4c(cc3O)CCN(C)CC4)cc2)ccc1Cl | -0.06% | 2.07% | 0.31%
CCN1CCCC(Nc2ccnc3cc4ccccc4cc23)C1 (stereo not given) | 4.12% | 4.34% | 4.81%
